# Source: PubChem BioAssay (Tox21)
# Inconclusive results are not listed. Where a call stands in place of a potency, no number is given. Calls of active or inactive are those of the source. The call rests on the fitted dose curve; in most records, active means well fitted cell-killing curve with a large enough effect in the repeat runs; inconclusive means weak or mixed curves, or effect the other way; inactive means no such curve, though single readings can be large or run the other way.
# Assay: qHTS assay to identify small molecule antagonists of the glucocorticoid receptor (GR) signaling pathway - cell viability counter screen (AID 720693); further: nearly all actives have a fitted effect of over 55% in size
# Conditions: GR-bla HeLa viability, CellTiter-Glo luminescence, 18 h, with 5 nM dexamethasone present; series mostly up to 58.5 µM
row,Compound,Potency
1,CN(C)CCCN1c2ccccc2Sc2ccccc21,inactive
2,Cc1nn(C)c(Oc2ccccc2)c1/C=N/OCc1ccc(C(=O)OC(C)(C)C)cc1,inactive
3,Nc1c(CC(=O)O)cccc1C(=O)c1ccc(Br)cc1,inactive
4,C=C(C)C(=O)OCC,inactive
5,CCCCCCCC/C=C\CCCCCCCC(=O)OCC,inactive
6,CN(Cc1ccc(C(C)(C)C)cc1)Cc1cccc2ccccc12,inactive
7,COc1ccc(S(=O)(=O)N2C(=O)[C@@](c3ccccc3OC)(N3C[C@H](O)C[C@H]3C(=O)N(C)C)c3cc(Cl)ccc32)c(OC)c1,inactive
8,COc1cc2c(cc1OC)C(C(C(=O)N(CCc1ccc(OC)c(OC)c1OC)CCc1ccc(OC)c(OC)c1OC)c1ccccc1)=NCC2 (stereo not drawn),inactive
9,CCN(CC)CCNC(=O)c1cc(Br)c(N)cc1OC,inactive
10,CC1OC(=O)C(C)OC1=O (stereo not drawn),inactive
11,CCCCC/C=C\C/C=C\CCCCCCCC(=O)NC(C)c1ccccc1 (stereo not drawn),inactive
12,O=C(O)CC(=O)C(=O)O,inactive
13,OCc1cc(C(O)CNCCCCCCOCCCCc2ccccc2)ccc1O (stereo not drawn),inactive
14,C=C(C)C(=O)OCCO,inactive
15,CC/C=C\CCOC(=O)CC,inactive
16,COc1cc2nc(N(C)CCCNC(=O)C3CCCO3)nc(N)c2cc1OC (stereo not drawn),inactive
17,O=C(O)C1(C(=O)Nc2ccc(Cl)cc2Cl)CC1,inactive
18,CCCCCCCCCOS(=O)(=O)O,inactive
19,O=C1c2ccccc2S(=O)(=O)N1CCCCN1CCN(c2ncccn2)CC1,inactive

row,Compound,Potency
1,OC(C#CCN1CCCC1)(c1ccccc1)c1ccccc1,inactive
2,CC(C)(CO)[N+](=O)[O-],inactive
3,CCO[Si](CCCCl)(OCC)OCC,inactive
4,O=C1C(O)=C(O)C(=O)C(O)=C1O,inactive
5,O=C(O)C(S)C(S)C(=O)O (stereo not drawn),inactive
6,CNC(=O)CN(CCN(CCN(CC(=O)[O-])CC(=O)NC)CC(=O)[O-])CC(=O)[O-].O.[Gd+3],inactive
7,O=[N+]([O-])c1ccc(NCCO)c(OCCO)c1,inactive
8,O=C(OCCCCCCOC(=O)c1ccccc1)c1ccccc1,inactive
9,CCC(C)c1cc(C(C)(C)C)c(O)c(C(C)(C)C)c1 (stereo not drawn),inactive
10,Nc1cc(C(=O)O)c(O)c(S(=O)(=O)O)c1,inactive
11,COc1ccc(C)cc1[N+](=O)[O-],inactive
12,CC(C)O.CC(C)O.CCOC(=O)/C=C(\C)O.CCOC(=O)/C=C(\C)O.[Ti],inactive
13,CC(C)CC(=O)C1C(=O)c2ccccc2C1=O,inactive
14,CCNc1cc(O)ccc1C,inactive
15,C/C=C/C(=O)CC,inactive
16,CN1CCC(N(Cc2cccs2)c2ccccc2)CC1,inactive
17,CCOc1ccc(N=Nc2ccc(/C=C/c3ccc(N=Nc4ccc(OCC)cc4)cc3S(=O)(=O)O)c(S(=O)(=O)O)c2)cc1,inactive
18,CCCCOC(=O)CCCCCCCC(=O)OCCCC,inactive
19,CCCCCCCC#N,inactive
